Inconclusive results are not listed. Activity calls are given as the source filed them. Unless noted, calls come from the whole dose curve; as a rule, active = well fitted curve in the direction sought with a large enough effect in the repeat runs; inconclusive = weak or mixed curves; inactive = no such curve, though single readings can be large; an effect the other way counts as inactive or inconclusive.
Assays:
[1] = qHTS assay to test for compound auto fluorescence at 535 nm (green) in HEK293 cells (AID 720680)
[2] = qHTS assay to test for compound auto fluorescence at 460 nm (blue) in HEK293 cell free culture (AID 720681)
Method in brief: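 Compounds were added to cell-free DMEM with 10% FBS and fluorescence read directly. The blue channel used 405 nm excitation and 460 nm emission, with triamterene as the reference fluorophore.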

[3] = qHTS assay to test for compound auto fluorescence at 535 nm (green) in HEK293 cell free culture (AID 720682)
Method in brief: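 Steps: dispense DMEM/10% FBS into empty wells; pin in compound or DMSO; measure fluorescence at 485/535 nm. Values are fluorescein equivalents.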

[4] = qHTS assay to test for compound auto fluorescence at 590 nm (red) in HepG2 cell free culture (AID 720684)
Method in brief: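 Compounds are added to culture medium (MEM, 10% FBS) lacking cells, then fluorescence is read at excitation 540 nm, emission 590 nm, with Rose Bengal sodium as the equivalency standard.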

[5] = qHTS assay to test for compound auto fluorescence at 460 nm (blue) in HepG2 cell free culture (AID 720685)
Method in brief: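 Compound (23 nL) or DMSO pinned into cell-free MEM with 10% FBS; blue fluorescence read at 405/460 nm excitation/emission, expressed as auto-fluorescence equivalency to triamterene.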

[6] = qHTS assay to test for compound auto fluorescence at 535 nm (green) in HepG2 cell free culture (AID 720686)
[7] = qHTS assay to test for compound auto fluorescence at 460 nm (blue) in HepG2 cells (AID 720687)
Method in brief: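 HepG2 cells in MEM with 10% FBS, attached overnight at 37 C, were exposed to compound or DMSO for 1 hr at 37 C, 5% CO2. Blue fluorescence was read at 405/460 nm, with triamterene as reference fluorophore.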

[8] = qHTS assay to identify small molecule antagonists of the glucocorticoid receptor (GR) signaling pathway - cell viability counter screen (AID 720693); note: nearly all actives have a fitted effect of over 55% in size
[9] = qHTS assay for identifying genotoxic compounds that show differential cytotoxicity against isogenic chicken DT40 cell lines with known DNA damage response pathways - wild type cell line (AID 743012); note: nearly all actives have a fitted effect of over 60% in size; note: potency is the fitted concentration of half-maximal effect
Method in brief: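 Cells (DT40 wild type, 300/well) are treated with DMSO-dissolved compounds after a ~0.5 h pre-incubation and kept 40 h at 37 C/5% CO2. Viability is then measured by CellTiter-Glo luminescence following 30 min at room temperature.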

[10] = qHTS assay for identifying genotoxic compounds that show differential cytotoxicity against isogenic chicken DT40 cell lines with known DNA damage response pathways - Rev3 mutant cell line (AID 743014); note: nearly all actives have a fitted effect of over 55% in size; note: potency is the fitted concentration of half-maximal effect
[11] = qHTS assay for identifying genotoxic compounds that show differential cytotoxicity against isogenic chicken DT40 cell lines with known DNA damage response pathways - Rad54/Ku70 mutant cell line (AID 743015); note: nearly all actives have a fitted effect of over 60% in size; note: potency is the fitted concentration of half-maximal effect
[12] = biological target: Androgen receptor (Homo sapiens) (UniProt P10275); assay: qHTS assay to identify small molecule antagonists of the androgen receptor (AR) signaling pathway (AID 743035; active = well fitted inhibition curve with a large enough effect in the signal ratio in the repeat runs, not every such curve was filed as active; the % refers to the signal ratio; note: potency is the fitted concentration of half-maximal effect)
Sequence of Androgen receptor (Homo sapiens) (P10275 whole entry, looked up): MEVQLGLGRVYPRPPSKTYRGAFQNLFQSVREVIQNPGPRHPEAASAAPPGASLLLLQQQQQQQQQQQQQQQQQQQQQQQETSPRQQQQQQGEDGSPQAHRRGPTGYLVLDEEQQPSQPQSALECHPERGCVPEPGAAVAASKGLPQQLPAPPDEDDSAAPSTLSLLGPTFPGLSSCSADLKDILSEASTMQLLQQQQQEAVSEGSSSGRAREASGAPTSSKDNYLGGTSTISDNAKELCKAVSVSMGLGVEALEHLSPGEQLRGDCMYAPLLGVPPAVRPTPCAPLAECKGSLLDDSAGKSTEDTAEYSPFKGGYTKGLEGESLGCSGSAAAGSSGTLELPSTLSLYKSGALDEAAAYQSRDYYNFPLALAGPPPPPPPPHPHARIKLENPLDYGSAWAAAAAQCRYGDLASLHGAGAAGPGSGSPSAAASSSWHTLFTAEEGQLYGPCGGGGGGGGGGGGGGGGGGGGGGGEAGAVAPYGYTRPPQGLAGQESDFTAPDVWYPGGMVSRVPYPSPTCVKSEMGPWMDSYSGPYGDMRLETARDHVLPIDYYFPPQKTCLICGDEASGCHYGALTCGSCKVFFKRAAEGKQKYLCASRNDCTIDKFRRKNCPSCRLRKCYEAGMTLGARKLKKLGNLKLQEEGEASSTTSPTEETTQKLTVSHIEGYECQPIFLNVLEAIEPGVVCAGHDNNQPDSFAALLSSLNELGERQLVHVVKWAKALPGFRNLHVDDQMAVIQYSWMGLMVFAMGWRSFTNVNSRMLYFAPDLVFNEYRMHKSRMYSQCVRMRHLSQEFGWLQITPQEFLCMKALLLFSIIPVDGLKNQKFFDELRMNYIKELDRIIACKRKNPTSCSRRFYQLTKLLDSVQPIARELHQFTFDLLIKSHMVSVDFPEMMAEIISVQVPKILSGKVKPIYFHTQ
Method in brief: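 Antagonism is scored as loss of R1881-driven beta-lactamase reporter expression in HEK293 cells carrying the reporter under a UAS element, after 16 h co-treatment at 37C and a 2 h room-temperature FRET substrate read.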

[13] = biological target: Androgen receptor (Homo sapiens) (UniProt P10275); assay: qHTS assay to identify small molecule agonists of the androgen receptor (AR) signaling pathway (AID 743036; active = well fitted activation curve with a large enough effect in the signal ratio in the repeat runs, with a control signal flat, not every such curve was filed as active; the % refers to the signal ratio)
Method in brief: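 Reporter line: GeneBLAzer AR-UAS-bla-GripTite (HEK293). Steps: plate cells, 4 h rest, add compounds, 16 h at 37C, add LiveBLAzer B/G substrate, 2 h at RT, read fluorescence.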

[14] = biological target: Androgen receptor (Homo sapiens) (UniProt P10275); assay: qHTS assay to identify small molecule agonists of the androgen receptor (AR) signaling pathway using the MDA cell line (AID 743040; note: nearly all actives have a fitted effect of over 20% in size)
Method in brief: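 Human breast carcinoma MDA-kb2 reporter cells (MMTV-luc, AR/GR elements) were treated for 16 h at 37C in 0% CO2 following a 5 h settling period. Signal was quantified by ONE-Glo luminescence.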

[15] = qHTS assay to identify small molecule antagonists of the androgen receptor (AR) signaling pathway using the MDA cell line - cell viability counter screen (AID 743041; note: nearly all actives have a fitted effect of over 45% in size)
Method in brief: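 Same-well cytotoxicity was assessed by CellTiter-Fluor in MDA-kb2 AR-luc cells after 16 h of compound treatment under R1881 agonism.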

[16] = biological target: Androgen receptor (Homo sapiens) (UniProt P10275); assay: qHTS assay to identify small molecule antagonists of the androgen receptor (AR) signaling pathway using the MDA cell line (AID 743042; note: nearly all actives have a fitted effect of over 55% in size)
Method in brief: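 MDA-kb2 breast carcinoma cells carrying MMTV-luciferase (AR/GR responsive) were co-treated with compounds and the agonist R1881 for 16 h at 37C. Inhibition read as ONE-Glo luminescence; CellTiter-Fluor fluorescence measured in parallel for cytotoxicity.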

[17] = biological target: Glucocorticoid receptor (Homo sapiens) (UniProt P04150); assay: qHTS assay to identify small molecule antagonists of the glucocorticoid receptor (GR) signaling pathway (AID 720692; active = well fitted inhibition curve with a large enough effect in the signal ratio in the repeat runs, not every such curve was filed as active; the % refers to the signal ratio)
Sequence of Glucocorticoid receptor (Homo sapiens) (P04150 whole entry, looked up): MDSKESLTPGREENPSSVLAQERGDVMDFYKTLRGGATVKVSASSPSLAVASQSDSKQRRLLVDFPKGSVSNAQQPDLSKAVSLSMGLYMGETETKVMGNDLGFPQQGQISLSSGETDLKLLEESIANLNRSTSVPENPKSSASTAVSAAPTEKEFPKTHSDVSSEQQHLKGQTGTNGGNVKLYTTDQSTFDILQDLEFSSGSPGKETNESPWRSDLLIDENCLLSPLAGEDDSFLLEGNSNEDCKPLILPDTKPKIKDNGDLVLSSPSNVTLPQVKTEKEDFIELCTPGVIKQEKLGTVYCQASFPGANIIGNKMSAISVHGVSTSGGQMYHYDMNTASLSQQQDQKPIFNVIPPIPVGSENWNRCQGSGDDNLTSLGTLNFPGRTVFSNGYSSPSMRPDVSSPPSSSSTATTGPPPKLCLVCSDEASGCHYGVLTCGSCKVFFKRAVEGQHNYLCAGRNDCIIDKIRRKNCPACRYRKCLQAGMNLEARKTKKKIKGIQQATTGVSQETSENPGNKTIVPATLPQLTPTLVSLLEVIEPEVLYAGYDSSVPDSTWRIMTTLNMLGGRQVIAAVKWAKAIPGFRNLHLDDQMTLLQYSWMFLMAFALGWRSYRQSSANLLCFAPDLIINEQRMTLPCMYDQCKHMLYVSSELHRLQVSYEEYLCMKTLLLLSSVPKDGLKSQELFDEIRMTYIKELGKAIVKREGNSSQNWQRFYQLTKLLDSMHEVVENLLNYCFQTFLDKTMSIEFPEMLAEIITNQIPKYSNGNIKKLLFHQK
Method in brief: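 Cells plated, rested 4 h at 37 C/5% CO2; compounds in DMSO pin-transferred; dexamethasone added to 5 nM final; 18 h at 37 C; B/G FRET substrate added, 2 h room temperature; fluorescence measured.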

[18] = qHTS assay to identify small molecule antagonists of the androgen receptor (AR) signaling pathway - cell viability counter screen (AID 743033; note: nearly all actives have a fitted effect of over 45% in size)
[19] = biological target: Glucocorticoid receptor (Homo sapiens) (UniProt P04150); assay: qHTS assay to identify small molecule agonists of the glucocorticoid receptor (GR) signaling pathway (AID 720691; active = well fitted activation curve with a large enough effect in the signal ratio in the repeat runs, not every such curve was filed as active; the % refers to the signal ratio)
Method in brief: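 Agonist mode in a HeLa line carrying a GRE-controlled beta-lactamase reporter. Compounds act for 18 h at 37 C before a 2 h room-temperature FRET substrate step and fluorescence reading.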

Measured: Potency

CCCCCCc1ccc(N)cc1
inactive: [1] | [2] | [3] | [4] | [5] | [6] | [7] | [8] | [13] | [14] | [15] | [16]
active: [9] 19.3 µM | [10] 34.4 µM | [11] 43.3 µM | [12] 24.5 µM

CCCc1ccccc1
inactive: [1] | [2] | [3] | [5] | [6] | [7] | [17] | [10] | [11] | [18] | [15]

CCCCCCCCCC=O
inactive: [1] | [2] | [3] | [4] | [7] | [8] | [9] | [10] | [11] | [18] | [15]

O=CNc1ccccc1
inactive: [1] | [2] | [3] | [4] | [5] | [6] | [7] | [19] | [8] | [9] | [11] | [18] | [15]

CC(=O)c1c(C)c([N+](=O)[O-])c(C(C)(C)C)c([N+](=O)[O-])c1C
inactive: [1] | [2] | [3] | [4] | [5] | [6] | [7] | [19] | [8] | [9] | [10] | [11] | [18] | [15]

CNCC[C@@H](Oc1ccccc1C)c1ccccc1
inactive: [1] | [2] | [3] | [4] | [5] | [6] | [7] | [19] | [8] | [18] | [12] | [13] | [14] | [15]
active: [9] 16.8 µM | [11] 29.8 µM

CC(=O)O[C@H]1C[C@@H]2CC[C@@H]3[C@H](CC[C@@]4(C)[C@H]3C[C@H]([N+]3(C)CCCCC3)[C@@H]4OC(C)=O)[C@@]2(C)C[C@@H]1N1CCCCC1
inactive: [1] | [2] | [3] | [4] | [5] | [6] | [7] | [8] | [9] | [11] | [18] | [15]

CC1(C)CCC(C)(C)c2cc(NC(=O)c3ccc(C(=O)O)cc3)ccc21
active: [9] 26.6 µM | [11] 23.7 µM
inactive: [1] | [2] | [3] | [4] | [5] | [6] | [7] | [19] | [18]

From PubChem BioAssay (Tox21)
